# Data: PubChem BioAssay AID504381 (The Scripps Research Institute Molecular Screening Center, 2011)
# Values without a mark were called inactive. The rule behind the calls is not given here.
# Tested on: Sigma receptor 2
# Test: radioligand displacement at receptors and transporters – biochemical, PDSP panel, Set 2, late-stage follow-up (AID 504381)
# Conditions: PDSP radioligand binding panel, at 10 µM, stronger effect = higher value
compound,measurement,value
CC(=O)c1ccc2c(c1)Nc1ccccc1S2,inhibition,-12.2%
